# High-throughput results from PubChem.
# Pf growth 48h: Primary qHTS for delayed death inhibitors of the malarial parasite plastid, 48 hour incubation | Potency, µM (series often up to 28.7 µM), for inactives: at the top dose activity change, negative = inhibition, most hits filed as inhibitors | 310,000 compounds, 5.9% hits | P. falciparum luciferase growth in erythrocytes, 48 h | AID 504832, 2011; further: potency means the concentration at half of the fitted maximal effect; on the % scale 0 is the no-effect control and ±100 the full control effect
#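 Cell-based growth assay: transgenic P. falciparum expressing firefly luciferase, cultured in red cells within RPMI 1640 containing 0.5% w/v Albumax, 24 mM bicarbonate and gentamycin. A drop in luciferase activity indicates inhibition.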
# Shiga toxin inh: A qHTS for Small Molecule Inhibitors of Shiga Toxin | Vero cells, Shiga toxin protein synthesis inhibition reporter | inhibition, % at 38.7 µM | 290,000 compounds, 9.2% hits | AID 2315, 2010; in the data active means inhibition mostly above about 28%, no sharp cut-off; inactive means mostly below about 43%; further: 0% is about no effect
# CHX counter: Cycloheximide Counterscreen for Small Molecule Inhibitors of Shiga Toxin | max response, % | cell reporter, cycloheximide protein synthesis inhibition counterscreen | 300,000 compounds, 12% hits; in the data active means max response mostly above about 13%, no sharp cut-off; inactive means mostly below about 14%; further: read at 38.3 µM for the half of the compounds with a filed dose; 0% is about no effect
# Pf growth 96h: Primary qHTS for delayed death inhibitors of the malarial parasite plastid, 96 hour incubation. P. falciparum luciferase reporter growth, 96 h. 320,000 compounds, 6.9% hits. Potency, µM (titrated, usually from 28.7 µM), inactives show at the highest dose activity change, negative = inhibition, usual class: inhibitors; further: potency means the concentration at half of the fitted maximal effect; on the % scale 0 is the no-effect control and ±100 the full control effect
#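 Parasite growth measured via integrated firefly luciferase reporter in P. falciparum. Infected erythrocytes at 2% hematocrit, 0.05% parasitemia final were treated 96 hours at 37 C under 5% CO2, and luminescence was read.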
# AMA1-RON2 inh: qHTS for Inhibitors of AMA1-RON; Towards Development of Antimalarial Drug Lead: Primary Screen; 360,000 compounds, 0.2% hits; AID 720542, 2013; AlphaScreen AMA1-biotinylated RON2 peptide binding; Potency, µM (series often up to 58.2 µM), for inactives: at the top dose activity change, negative = inhibition, hits mostly inhibitors;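 further: potency means the concentration at half of the fitted maximal effect; 0% = vehicle wells and -100% = peptide control; nearly all actives have a fitted effect of over 45% in size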
#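 AMA1 (3D7) with his tag at 25 nM final met compounds first, then biotinylated RON2 peptide at 25 nM; detection used donor plus acceptor beads, 10 µg/mL apiece, read by AlphaScreen after 30 min at room temperature.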
# HCV inh: qHTS Assay for Inhibitors of Hepatitis C Virus (HCV). 340,000 compounds, 3.4% hits. Potency, µM (series often up to 41.8 µM), for the others: at the highest dose activity change, negative = inhibition, actives largely listed as inhibitors. AID 651820, 2012. Huh7.5.1 HCVcc-Cre infection, luciferase reporter, 44 h; further: potency means the concentration at half of the fitted maximal effect; on the % scale 0 is the no-effect control and ±100 the full control effect
#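 Seed cells (1,000/well) for 4 h; treat with compound and infect with HCVcc-Cre, moi about 0.5. Incubate 44 h, then detect luciferase activity.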
# An asterisk follows results filed as active; i = inactive; ? = inconclusive; . = no result given; + = active, no number; [ ] = remark or other dose. This is a sample that favours compounds with a hit; in the whole collection about 21% have one here. Unless noted, the call rests on the fitted dose curve; in most records, active means well fitted curve in the direction sought with a large enough effect; inconclusive means small, poorly fitted or top-dose-only effect, or another doubt; inactive means no such curve, though single readings can be large; an effect the other way counts as inactive or inconclusive.
SMILES,Pf growth 48h,Shiga toxin inh,CHX counter,Pf growth 96h,AMA1-RON2 inh,HCV inh
CC(=C/c1ccco1)/C=N/N1CCN(c2ccccc2)CC1,251%,86*,46*,i,1%,15%
Nc1cc(=O)[nH]c(SCC(=O)Nc2ccc(Oc3ccccc3)cc2)n1,-18%,-7,-5,-13%,-9%,-25%
C/C(=N\NC(=O)Cc1ccccc1)c1cccnc1,4%,16,21,-9%,28%,0%
O=C(N/N=C/c1ccc(-c2cccc(C(F)(F)F)c2)o1)c1ccccc1O,8.3µM*,-10,-2,-15%,15%,0%
Clc1ccc(-n2nnnc2-c2cnc3ccc(Cl)cc3c2-c2ccccc2)cc1,13µM*,-5,3,12µM*,0%,?
CCN(CC1CCCO1)C(=O)C1CCN(C2CCN(Cc3ccccc3C)CC2)CC1 (configuration not stated),?,13,-1,?,-12%,?
COc1ccc(NC(=O)c2cc(C)no2)cc1,-17%,72*,36*,15%,-2%,7%
Cc1ccc(CNC(=O)CCC2CCCN(Cc3c(C)nn(C(C)C)c3C)C2)o1 (configuration not stated),-3%,1,10,8.3µM*,-2%,6%
CCOC(=O)c1cnc2ccc(Br)cc2c1NCCO,4%,-1,-2,3%,-9%,?
O=C(CSc1ccc2nnc(-c3ccccn3)n2n1)Nc1ccc2c(c1)OCO2,3.7µM*,-16,-1,1.9µM*,?,-3%
COc1cc(-c2[nH]ncc2CN(C)Cc2nonc2C)cc(OC)c1OC,?,-5,-3,1.7µM*,-15%,?
COc1ccccc1N1CCN(C(=O)c2ccc(N3CCCCS3(=O)=O)cc2)CC1,-3%,10,1,4%,-5%,3%
CCOC(=O)N/N=C/c1ccc(OCCSc2ccc(Cl)cc2)c(OCC)c1,1.9µM*,1,1,3.3µM*,-8%,?
COCC1CCN(C(=O)c2ccc3nc(Cc4cccc(Cl)c4)oc3c2)CC1,.,.,.,.,0%,.
CCCOc1ccccc1OCC(=O)Nc1cccc(S(=O)(=O)NC2=NCCC2)c1,?,.,.,?,-9%,?
Cc1ccc(Nc2nc(N)nc(CN3CCN(Cc4ccc5c(c4)OCO5)CC3)n2)cc1Cl,?,-10,-3,101%[5.75 µM],-18%,32µM*
C(=N\N(Cc1ccccc1)c1ccccc1)/c1cccnc1,13µM*,26,-6,10%,-12%,-9%
CCc1ccc(N2CC(C(=O)Nc3nc4ccc(S(C)(=O)=O)cc4s3)CC2=O)cc1 (configuration not stated),17%,67*,17*,?,-1%,1%
C[C@@H]1CN([C@H](C)CO)C(=O)CCCn2nncc2CO[C@H]1CN(C)Cc1ccc(Cl)c(Cl)c1,.,.,.,.,-6%,.
C=C(C)Cn1c(N2CCC(Cc3ccccc3)CC2)nc2c1c(=O)[nH]c(=O)n2C,13µM*,-3,-4,?,-10%,-12%
C/C(=N\Nc1ccc(C(F)(F)F)cn1)c1ccc(S(=O)(=O)NCc2ccco2)cc1,-4%,121*,72*,-5%,-1%,4%
CCN(CC)C(=O)C1=C(C)N(CCC2=CCCCC2)C(=O)C(CC(=O)NC(c2ccccc2)c2ccccc2)C1 (configuration not stated),.,.,.,.,-10%,.
Cc1ccc(NC(=O)CSc2nc3ccccc3c(=O)n2CCCN2CCCCC2)cc1C,12µM*,-3,-4,-20%,-4%,14µM*
O=C(NCc1nc2ccccc2[nH]1)C1=C[C@@H](c2ccccc2)C[C@@H](OCc2ccc(CO)cc2)O1,?,4,6,-16%,28%,?
COCCn1c(SCC(=O)Nc2ccc(N3CCOCC3)cc2)nc2ccccc21,-4%,-13,-6,?,-16%,4%
SMILES,Pf growth 48h,Shiga toxin inh,CHX counter,Pf growth 96h,AMA1-RON2 inh,HCV inh
O=C(N=Nc1c(O)n(Cc2ccccc2)c2ccccc12)c1cc2ccccc2cc1O,?,22,16*,-4%,8%,?
CC1CCN(CCCNC(=O)c2ccc3c(Cl)c4c(nc3c2)CCCC4)CC1,13µM*,-7,-1,?,2%,8.9µM*
COc1ccc2nc(NC(=O)Cc3cccs3)sc2c1,151%,152*,51*,.,1%,?
COCCn1c(SCC(=O)N2CCCC2=O)nnc1-c1ccncc1,.,.,.,.,-1%,.
COc1ccc(C(=O)N/C(=C\c2ccccc2)C(=O)Nc2ccc(C(=O)NCC(=O)O)cc2)cc1,?,.,14,?,11%,8%
O=C(CN1CCCc2ccccc21)N/N=C/c1ccc(O)cc1O,71%,71*,26*,9%,53%[2.32 µM],-10%
CC(C)c1ccc(S(=O)(=O)/N=C2\C=C(NS(=O)(=O)c3ccccc3)C(=O)c3ccccc32)cc1,-30%,-3,7,4%,?,-13%
CCn1c2ccccc2c2cc(NC(=O)C(C)Oc3ccccc3)ccc21 (configuration not stated),?,-15,-1,?,-14%,-23%
Cc1nc(SCC(=O)Nc2nccs2)c(C#N)c(C)c1C,114%,.,.,43%,45%,0%
Cc1ccnc(NC(=O)/C=C/c2ccccc2Cl)c1,122%,+,59*,97%,0%,?
O=C(Nc1cc(S(=O)(=O)N2CCOCC2)ccc1N1CCCC1)c1ccccc1C(F)(F)F,.,.,.,.,2%,-4%
Cc1nonc1CC(=O)NC1CC(C)(C)Cc2c1cnn2-c1ccc(F)cc1 (configuration not stated),-1%,33*,14*,?,-4%,7%
CCc1cc2c(=O)c(-c3cnn(-c4ccccc4)c3)c(C(F)(F)F)oc2c(CN(C)C)c1O,6.6µM*,-9,-2,.,7%,6%
COc1cccc(OCCn2cc(C(=O)c3ccco3)c3ccccc32)c1,1.9µM*,43,18,0%,-3%,20µM*
Cc1ccccc1S(=O)(=O)N(C)C[C@@H]1OCc2cnnn2CCCC(=O)N([C@@H](C)CO)C[C@H]1C,.,.,.,.,16%,.
O=C(NCc1cccnc1)/C(=C/c1ccc(-c2ccc(Cl)cc2)o1)S(=O)(=O)c1ccccc1,6.6µM*,-21,-1,3.3µM*,-10%,7.9µM*
C[C@@H](NC(=O)c1nc[nH]c1C(=O)N(C)Cc1ccccc1)c1ccccc1,-13%,.,.,15%,26%,12%
COc1ccc(N2CCN(C(=S)Nc3ccccc3OC)CC2)cc1,10%,.,-4,-20%,-23%,8%
O=C(N=Nc1c(O)n(Cc2ccccc2)c2ccccc12)c1ccc(O)cc1,?,60*,64*,12µM*,-7%,?
O=C(CSc1nc2ccccc2o1)Nc1nc2c(s1)CCCC2,.,.,.,.,41%,?
